The text below walks through data of the supplement of paper PMC8047044.

Molecules are shown by their SMILES. Where “and” joins values, the source holds several entries; their conditions need not be identical. Identical values can stand only once. Counter-ions that a name gives are not always drawn.

In the test the test system is Neuro-2a. As to the kind of experiment: neurite formation score, plate-normalized to DMSO control mean 5.04 (score (0-8 scale)); higher = more or longer neurites. The note with it: 0.1 µM. The protocol: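 Neuro-2a mouse neuroblastoma cells in PLL-coated 96-well plates were pre-treated for 1 h in DMEM(+) with each kinase inhibitor at 0.1 µM, then switched to serum-free DMEM(-) with inhibitor to induce neurite outgrowth and fixed about 2-3 h later. Three blinded observers scored neurite formation from 0 (no neurites) to 8 (long neurites on almost all cells).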
As to `COc1ccc(-c2ccc3c(N4CCOCC4)nc(N4C[C@@H](C)O[C@@H](C)C4)nc3n2)cc1CO`, the neurite formation score stood at 4.25.

Compound `C=CC(=O)Nc1ccc2ncnc(Nc3cccc(Br)c3)c2c1` displayed a neurite formation score of 3.71.

For the compound `c1ccc2c(-c3cnn4cc(-c5ccc(N6CCNCC6)cc5)cnc34)ccnc2c1`, the neurite formation score was 2.42 and 4.42.

`Nc1ncnc2c1c(-c1cccc(OCc3ccccc3)c1)cn2C1CC(CN2CCC2)C1` (stereo not given) registered a neurite formation score of 4.71.

With `CC(C)CCN1c2nc(Nc3cc(F)c(O)c(F)c3)ncc2N(C)C(=O)C1C` (stereo not given), the neurite formation score came out at 3.42.

The compound `Cc1ccc(Nc2nccc(N(C)c3ccc4c(C)n(C)nc4c3)n2)cc1S(N)(=O)=O` returned a neurite formation score of 3.71.

As for `C=CC(=O)N1CCC(Oc2cc3c(Nc4ccc(Cl)c(Cl)c4F)ncnc3cc2OC)CC1` [Poziotinib], the neurite formation score turned out to be 3.76.

`Cc1ccc(C(=O)Nc2ccc(CN3CCN(C)CC3)c(C(F)(F)F)c2)cc1C#Cc1cnc2cccnn12` displayed a neurite formation score of 3.88.

Regarding `C=CC(=O)Nc1cc2c(Nc3ccc(F)c(Cl)c3)ncnc2cc1OCCCN1CCOCC1` [Canertinib (CI-1033)], the neurite formation score was 4.71.

In turn, `COc1cc(-c2cc(-c3ccc(N4CCNCC4)cc3)cnc2C)cc(OC)c1OC` had a neurite formation score of 5.09.

For `CO[C@H]1C[C@@H]2CC[C@@H](C)[C@@](O)(O2)C(=O)C(=O)N2CCCC[C@H]2C(=O)O[C@H]([C@H](C)C[C@@H]2CC[C@@H](O)[C@H](OC)C2)CC(=O)[C@H](C)/C=C(\C)[C@@H](O)[C@@H](OC)C(=O)[C@H](C)C[C@H](C)/C=C/C=C/C=C/1C` [Rapamycin (Sirolimus)], the neurite formation score was determined as 5.54.

As for `Cn1c(=O)c(F)c(Nc2ccc(I)cc2F)c2c(=O)n(C[C@@H](O)CO)cnc21`, the neurite formation score was 4.42.

On to `Cn1sc(=O)n(Cc2ccccc2)c1=O`, for which the neurite formation score is 4.25.

For the compound `CN1CCN(c2ccc(C(=O)Nc3n[nH]c4ccc(Cc5cc(F)cc(F)c5)cc34)c(NC3CCOCC3)c2)CC1` [Entrectinib], the neurite formation score was determined as 0.751.

Compound `Cc1ccc(C(=O)Nc2cccc(C(F)(F)F)c2)cc1Nc1nc(-c2cccnc2)nc2c1cnn2C` yielded a neurite formation score of 4.25.

In turn, `CC(C)(C#N)c1ccc(N2C(=O)OCc3cnc4ccc(-c5cnc6ccccc6c5)cc4c32)cc1` returned a neurite formation score of 4.25.

`C[C@@H](Oc1cc(-n2cnc3ccc(CN4CCN(C)CC4)cc32)sc1C(N)=O)c1ccccc1C(F)(F)F` came in with a neurite formation score of 3.58.

Regarding `CCCCCCCCCCCCc1ccc(S(=O)(=O)Nc2nncs2)cc1`, the neurite formation score was 5.54.

With `Cc1ccc(-c2nn(C(C)(C)C)c3ncnc(N)c23)cc1`, the neurite formation score turned out to be 3.54.

Compound `Nc1ncnc2n[nH]c(Nc3ccc(F)cc3)c12` came in with a neurite formation score of 5.08.

`COc1cc2ncnc(Nc3cccc(Br)c3)c2cc1OC` came in with a neurite formation score of 5.09.

As to `CNC(=O)c1ccccc1Nc1nc(Nc2ccc(N3CCOCC3)cc2OC)ncc1Cl`, the neurite formation score turned out to be 4.58.

The compound `Cc1c(CN2CCN(C(=O)[C@H](C)O)CC2)sc2c(N3CCOCC3)nc(-c3cnc(N)nc3)nc12` displayed a neurite formation score of 4.42.

On to `O=C(Cc1ccc(-c2ccc(OCCN3CCOCC3)cc2)cn1)NCc1ccccc1` [KX2-391 dihydrochloride], for which the neurite formation score worked out at 0.584.

With `CNC(=O)c1cc(COc2nnc(Nc3ccc(Cl)cc3)c3ccoc23)ccn1` [Telatinib (BAY 57-9352)], the neurite formation score was 4.92.

The compound `CN1CCC(CNc2ccc3ncc(-c4cccc(OC(F)(F)F)c4)n3n2)CC1` [SGI-1776 free base] showed a neurite formation score of 5.25.

Turning to `Nc1nc(NCCNc2ncc(-n3ccnc3)c(-c3ccc(Cl)cc3Cl)n2)ccc1[N+](=O)[O-]`, the neurite formation score was found to be 4.92.

In the case of `C[C@H](NC(=O)/C(C#N)=C/c1cccc(Br)n1)c1ccccc1`, the neurite formation score was 4.58.

Compound `COc1cc2ncnc(Nc3cccc(Cl)c3F)c2cc1OC(=O)N1CCN(C)C[C@H]1C` gave a neurite formation score of 4.75.

In turn, `Cc1ccc(NC(=O)c2ccc(CN3CCN(C)CC3)cc2)cc1Nc1nccc(-c2cccnc2)n1` [Imatinib Mesylate (STI571)] returned a neurite formation score of 4.71.

Regarding `CCN1C(=CC(C)=O)Sc2ccc(OC)cc21`, the neurite formation score came out at 4.92.

As for `CC(C)c1cc(CNc2nc(Nc3cc(C4CC4)[nH]n3)cc(N3CCN(C)CC3)n2)on1`, the neurite formation score was found to be 4.92.

Take `COc1cc(N2CCC(N(C)C)CC2)ccc1Nc1ncc(Cl)c(Nc2ccccc2P(C)(C)=O)n1`: the neurite formation score was determined as 4.38.

Compound `NC(=O)c1cccc(-c2cc(Nc3ccc(OC(F)(F)F)cc3)ncn2)c1` returned a neurite formation score of 3.76.

Regarding `C=CC(=O)Nc1cccc(Sc2nc(Nc3ccc(N4CCN(C)CC4)cc3)ncc2Cl)c1`, the neurite formation score was 4.71.

In turn, `O=c1cc(CN2CCOCC2)occ1OCCCCCSc1ccnc2cc(C(F)(F)F)ccc12` gave a neurite formation score of 5.75.

`CS(=O)(=O)N1CCN(Cc2cc3nc(-c4cccc5[nH]ncc45)nc(N4CCOCC4)c3s2)CC1` gave a neurite formation score of 5.21.

With `Cc1cccc(CC(=O)N2CCc3c2ccc(-c2cn(C)c4ncnc(N)c24)c3F)n1`, the neurite formation score is 4.42.

`COc1c(OCCCN2CCOCC2)ccc2c3n(c(=NC(=O)c4cnc(N)nc4)nc12)CCN3` [BAY 80-6946 (Copanlisib)] came in with a neurite formation score of 4.76.

On to `Cc1[nH]nc2ccc(-c3cncc(OC[C@@H](N)Cc4ccccc4)c3)cc12`, for which the neurite formation score worked out at 4.25.
